# Data published in PubChem BioAssay (NCATS).
# Values joined by “and” are separate entries in the source; they are usually repeats but may differ in a detail not shown here. Identical values can stand only once. Inconclusive results are not listed. A call without a number means that no potency is given here. Active and inactive are the calls of the source. Unless noted, calls come from the whole dose curve; as a rule, active = well fitted curve in the direction sought with a large enough effect; inconclusive = small, poorly fitted or top-dose-only effect, or another doubt; inactive = no such curve, though single readings can be large; an effect the other way counts as inactive or inconclusive.
# How the values were obtained:
# [1] = Cytotoxicity counterscreen for NFkB agonists and antagonists (AID 624476)
# [2] = qHTS Assay for Identification of Small Molecule Agonists for NFkB Signaling Pathway. (AID 624478)
# In short: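 NFkB-bla ME-180 cells carry a beta-lactamase reporter. They received compound plus TNF alpha at 10 pM final (its EC50) for 5 h at 37 C. Reporter activity was read as 460/530 nm emission ratio after 2 h LiveBLAzer substrate loading.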
# [3] = qHTS Assay for Identification of Small Molecule Antagonists for NFkB Signaling Pathway. (AID 624479; calls by dose curve;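 note: pathway stimulated with TNF alpha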; note: potency is the fitted concentration of half-maximal effect)
# [4] = Cell Proliferation Assay against the TMD8 Cell Line (AID 651645); conditions: TMD8 DLBCL cell line proliferation/viability; at 46.1 µM (top of the series) unless noted;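 note: cells exposed to compound for 48 h before reading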
# In short: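 Cell viability of the ABC DLBCL line TMD8 is measured by CellTiter-Glo luminescence following a 48-hour incubation with compound. Percent activity uses DMSO as 100% and 9.2 uM bortezomib (final) as 0%.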
# [5] = Cell Proliferation Assay against the HBL1 Cell Line (AID 651646); conditions: HBL1 DLBCL cells; at 46.1 µM (top of the series) unless noted;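 note: cells exposed to compound for 48 h before reading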
# In short: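 Luminescent ATP read-out (CellTiter-Glo) after 48 h compound exposure of HBL1 cells at 37 °C; percent activity was scaled between DMSO as 100% and 9.2 uM bortezomib (final) as 0%.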
# [6] = Cell Proliferation Assay against the TMD8 Cell Line (Caspase readout at 16 hrs) (AID 651712)
# In short: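 Apoptotic response of TMD8 cells was judged from caspase 3/7 activation following a 16 hour compound incubation at 37 °C. Luminescent signal was converted to percent activity, with DMSO set as 0% and 9.2 uM final bortezomib as 100%.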
# [7] = Cell Proliferation Assay against the TMD8 Cell Line (Caspase readout at 8 hrs) (AID 651713)
# In short: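 TMD8 cells in RPMI plus 5% FBS were treated with compound for 8 h at 37C. Caspase 3/7 activation was read by Caspase-Glo luminescence. Percent activity was scaled from DMSO (0%) to 9.2 uM bortezomib final (100%).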
# [8] = molecular target: Tyrosine-protein kinase Yes (Homo sapiens) (UniProt P07947); assay: qHTS for small molecule inhibitors of Yes1 kinase: Primary Screen (AID 686947); note: nearly all actives have a fitted effect of over 60% in size
# Sequence of Tyrosine-protein kinase Yes (Homo sapiens) (P07947 whole entry, looked up): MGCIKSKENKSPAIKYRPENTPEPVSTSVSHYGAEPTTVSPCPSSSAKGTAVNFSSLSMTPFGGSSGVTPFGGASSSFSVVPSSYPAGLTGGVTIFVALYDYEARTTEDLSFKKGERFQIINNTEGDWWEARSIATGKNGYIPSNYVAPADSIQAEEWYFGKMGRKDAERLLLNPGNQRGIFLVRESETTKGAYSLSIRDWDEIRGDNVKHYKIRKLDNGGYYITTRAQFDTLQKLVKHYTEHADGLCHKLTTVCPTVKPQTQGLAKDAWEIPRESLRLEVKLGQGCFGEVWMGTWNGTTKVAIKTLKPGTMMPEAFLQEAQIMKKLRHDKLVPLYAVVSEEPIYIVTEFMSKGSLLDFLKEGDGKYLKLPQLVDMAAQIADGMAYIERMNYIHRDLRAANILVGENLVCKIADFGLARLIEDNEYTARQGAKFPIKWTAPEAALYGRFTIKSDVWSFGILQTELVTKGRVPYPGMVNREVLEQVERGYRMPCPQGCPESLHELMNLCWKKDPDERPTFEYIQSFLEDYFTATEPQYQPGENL
# In short: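 Yes1 (4 nM) preincubated 20 min with compound, then 60 min room-temperature reaction with 0.1 mM ATP and 0.3 mg/mL poly(E4Y) in pH 7.5 Tris, 10 mM MgCl2. ADP measured by ADP-Glo luminescence, normalised to enzyme/no-enzyme controls.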
# [9] = qHTS of Nrf2 Activators: LOPAC Validation (AID 624149)
# In short: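 AREc32_Fluc cells, 1000/well in OPTI-MEM with 5% FBS, grown overnight, then exposed to compounds for 24 hr at 37 deg C, 5% CO2. ARE-driven firefly luciferase read by Steady-Glo luminescence after 30 min at RT.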
# [10] = qHTS assay for small molecule agonists of the antioxidant response element (ARE) signaling pathway (AID 651741; active = well fitted activation curve with a large enough effect in the signal ratio; the % refers to the signal ratio)
# In short: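 Quantitative HTS in HepG2 cells stably expressing an ARE-beta-lactamase reporter; 16 h compound exposure at 37 C, followed by 2 h room-temperature incubation with LiveBLAzer B/G FRET substrate and fluorescence measurement.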
# [11] = qHTS assay for small molecule activators of the p53 signaling pathway (AID 651743; active = well fitted activation curve with a large enough effect in the signal ratio, not every such curve was filed as active; the % refers to the signal ratio); conditions: HCT-116 p53RE-bla, beta-lactamase FRET ratio, 16 h; activation: stronger effect = higher value
# In short: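 Read-out is fluorescence intensity from the LiveBLAzer B/G FRET substrate, added for 2 hours at room temperature after HCT-116 p53RE-bla cells had been incubated with compounds for 16 hours at 37 C.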
# [12] = qHTS assay for small molecule activators of the nuclear factor-kappa B (NF-kB) signaling pathway (AID 651749; active = well fitted activation curve with a large enough effect in the signal ratio; the % refers to the signal ratio); conditions: NF-kB-bla ME-180 cells, beta-lactamase FRET ratio, 16 h; stronger effect = higher value
# In short: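 Readout: beta-lactamase reporter driven by an NF-kB response element, detected fluorescently as loss of FRET. Cells were the ME-180 line, treated 16 hr at 37C with pin-transferred compound.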
# [13] = qHTS assay for environmental chemicals that activate the Aryl hydrocarbon Receptor (AhR) signaling pathway (AID 651777); conditions: 1A2-DRE human hepatoma cells, luciferase, 24 h; stronger effect = higher value; note: nearly all actives have a fitted effect of over 15% in size
# In short: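 Measured luciferase activity, read 30 min after One-Glo addition at room temperature, from human hepatoma cells bearing a dioxin response element–CYP1A2 promoter reporter and exposed to compound for 24 hr at 37 C.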
# [14] = molecular target: Peroxisome proliferator-activated receptor alpha (Homo sapiens) (UniProt Q07869); assay: qHTS assay for small molecule agonists of the peroxisome proliferator-activated receptor alpha (PPARalpha) signaling pathway (AID 651778); conditions: PathHunter PPARalpha complementation, chemiluminescence, 6 h; stronger effect = higher value
# Sequence of Peroxisome proliferator-activated receptor alpha (Homo sapiens) (Q07869 whole entry, looked up): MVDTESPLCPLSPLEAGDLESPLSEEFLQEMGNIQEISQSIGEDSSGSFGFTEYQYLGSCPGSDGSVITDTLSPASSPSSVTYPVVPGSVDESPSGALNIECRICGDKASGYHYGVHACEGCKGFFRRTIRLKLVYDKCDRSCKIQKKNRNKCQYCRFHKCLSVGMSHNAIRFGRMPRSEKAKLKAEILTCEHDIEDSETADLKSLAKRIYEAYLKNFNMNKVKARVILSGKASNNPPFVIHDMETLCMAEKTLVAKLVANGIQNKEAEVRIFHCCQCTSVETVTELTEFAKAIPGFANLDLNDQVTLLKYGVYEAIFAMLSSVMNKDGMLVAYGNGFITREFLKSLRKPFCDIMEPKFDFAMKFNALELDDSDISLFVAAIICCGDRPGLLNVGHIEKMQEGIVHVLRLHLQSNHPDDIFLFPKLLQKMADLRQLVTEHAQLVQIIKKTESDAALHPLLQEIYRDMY
# In short: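 Chemiluminescence from complemented enzyme reported PPARalpha activation in cells after 6 hr of compound treatment at 37 C. The detection reagent was incubated for 60 min at room temperature, and compounds were scored as agonists.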
# [15] = qHTS assay for small molecule disruptors of the mitochondrial membrane potential - 1 hr assay (AID 651754; calls by dose curve; note: nearly all actives have a fitted effect of over 35% in size)
# In short: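 HepG2 cells, attached overnight, were exposed to compound for 1 hr at 37C, then stained 30 min with a potentiometric dye. Ratio of red aggregate (590nm) to green monomer (535nm) fluorescence reports membrane potential; collapse shifts signal toward green.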
# [16] = qHTS assay for small molecule disruptors of the mitochondrial membrane potential - 5 hr assay (AID 651755; calls by dose curve; note: nearly all actives have a fitted effect of over 40% in size)
# In short: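 HepG2, 2,000 cells/well, overnight attach; cpd or DMSO 5 hr, 37C/5% CO2; Mito-MPS 30 min 37C; fluor 490/535 + 540/590 nm.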
# [17] = qHTS assay to identify small molecules that stimulate interleukin-8 (IL-8) secretion (AID 651758; active = well fitted activation curve with a large enough effect in the signal ratio; the % refers to the signal ratio)
# In short: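 Secreted IL-8 measured by TR-FRET sandwich (cryptate and XL665 antibodies) from THP-1 cells exposed to compound overnight (16 hrs, 37 C).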
# [18] = molecular target: Nuclear receptor ROR-gamma (Homo sapiens) (UniProt P51449); assay: qHTS assay for small molecule antagonists of the retinoid-related orphan receptor gamma (ROR-gamma) signaling pathway (AID 651802);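 note: luciferase reporter luminescence driven by ROR response element; nearly all actives have a fitted effect of over 60% in size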
# Sequence of Nuclear receptor ROR-gamma (Homo sapiens) (P51449 whole entry, looked up): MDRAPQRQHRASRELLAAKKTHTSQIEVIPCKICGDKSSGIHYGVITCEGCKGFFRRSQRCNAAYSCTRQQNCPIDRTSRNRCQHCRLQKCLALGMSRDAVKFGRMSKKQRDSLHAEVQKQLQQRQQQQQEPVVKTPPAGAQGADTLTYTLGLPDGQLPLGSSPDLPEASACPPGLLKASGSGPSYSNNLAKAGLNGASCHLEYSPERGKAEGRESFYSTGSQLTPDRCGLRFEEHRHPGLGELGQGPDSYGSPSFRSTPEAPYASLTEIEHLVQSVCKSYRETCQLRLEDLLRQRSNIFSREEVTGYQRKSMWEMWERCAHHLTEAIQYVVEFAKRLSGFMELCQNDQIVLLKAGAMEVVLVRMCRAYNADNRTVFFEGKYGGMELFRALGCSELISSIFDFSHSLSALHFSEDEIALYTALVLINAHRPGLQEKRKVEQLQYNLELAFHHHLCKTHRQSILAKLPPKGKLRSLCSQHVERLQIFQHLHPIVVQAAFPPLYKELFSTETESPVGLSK
# In short: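 CHO cells with TET-inducible ROR-gamma and RORE-luciferase reporter, dosed then doxycycline-induced. After 16 h at 37C, One-Glo luminescence read; decreased signal indicates antagonism.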
# [19] = molecular target: Tumor necrosis factor (Homo sapiens) (UniProt P01375); assay: qHTS assay to identify small molecules that stimulate Tumor Necrosis Factor-alpha (TNF-alpha) secretion (AID 651757; active = well fitted curve in the direction sought with a large enough effect in the signal ratio; the % refers to the signal ratio)
# Sequence of Tumor necrosis factor (Homo sapiens) (P01375 whole entry, looked up): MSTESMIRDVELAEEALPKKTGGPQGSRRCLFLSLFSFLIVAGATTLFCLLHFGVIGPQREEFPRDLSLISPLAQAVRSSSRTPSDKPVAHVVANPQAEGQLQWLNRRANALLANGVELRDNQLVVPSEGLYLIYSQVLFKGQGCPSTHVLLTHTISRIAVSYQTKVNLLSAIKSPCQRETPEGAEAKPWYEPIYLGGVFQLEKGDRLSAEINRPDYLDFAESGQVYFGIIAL
# In short: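 THP-1 cells (3000/well) exposed to compounds 17 hrs at 37 C. Secreted TNF-alpha detected by HTRF with cryptate- and XL665-labeled anti-TNF-alpha antibodies after 3 hr at room temperature.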
smiles,measurement,setting,value
Fc1ccc(Cl)cc1-c1nc(Nc2ccncc2)c2nccnc2n1,Potency,[1],inactive
same,outcome,[2],inactive
same,Potency,[3],inactive
same,viability (% of control),[4],98.1%
same,"viability, percent of control",[5],93.2%
same,Potency,[6],inactive
same,Potency,[7],inactive
CC[C@@H](C)[C@H](NC(=O)[C@H](CC1CCCCC1)NC(=O)c1ccno1)C(=O)N1CCC2(CCc3ccccc32)CC1,Potency,[1],inactive
same,outcome,[2],inactive
same,Potency,[3],inactive
same,viability (% of control),[4],62.6%
same,"viability, percent of control",[5],65.5%
same,Potency,[6],inactive
same,Potency,[7],inactive
same,Potency,[8],inactive
O=C1CCC(N2C(=O)c3ccccc3C2=O)C(=O)N1 (configuration not stated),outcome,[9],inactive
same,Potency,[10],inactive
same,activation,[11],-2.08% (inactive)
same,activation,[12],-0.119% (inactive)
same,activation,[13],-0.0215% (inactive)
same,max response,[14],-0.602% (inactive)
CC1(C)SCCN(S(=O)(=O)c2ccc(OCC#CCO)cc2)[C@@H]1C(=O)NO,Potency,[1],inactive
same,outcome,[2],inactive
same,Potency,[3],inactive
same,viability (% of control),[4],84.4%
same,"viability, percent of control",[5],97.2%
same,Potency,[6],inactive
same,Potency,[7],inactive
CC(C)OC(=O)C1=CN(C(=O)c2ccc(F)c(F)c2)CC(C)(C)c2c1[nH]c1ccccc21,Potency,[1],inactive
same,outcome,[2],inactive
same,Potency,[3],inactive
same,viability (% of control),[4],9.41%
same,"viability, percent of control",[5],100%
same,Potency,[6],inactive
same,Potency,[7],inactive
NS(=O)(=O)c1cc2c(cc1Cl)NC=NS2(=O)=O,outcome,[9],inactive
same,Potency,[10],inactive
same,activation,[11],-2.13% (inactive)
same,activation,[12],-0.0978% (inactive)
same,outcome,[15],inactive
same,outcome,[16],inactive
same,outcome,[17],inactive
same,activation,[13],-1.42% (inactive)
same,max response,[14],-1.54% (inactive)
same,outcome,[18],inactive
Cc1oncc1C(=O)Nc1ccc(C(F)(F)F)cc1,outcome,[9],inactive
same,Potency,[1],inactive
same,outcome,[2],inactive
same,Potency,[3],inactive
same,viability (% of control),[4],54%
same,"viability, percent of control",[5],84%
same,Potency,[6],inactive
same,Potency,[8],inactive
NC(=O)c1ccc(I)c([N+](=O)[O-])c1,Potency,[1],inactive
same,outcome,[2],inactive
same,Potency,[3],inactive
same,viability (% of control),[4],92.9%
same,"viability, percent of control",[5],76.7%
same,Potency,[6],inactive
O=c1[nH]c(-c2ccc(C(F)(F)F)cc2)nc2c1CSCC2,Potency,[1],inactive
same,outcome,[2],inactive
same,Potency,[3],inactive
same,viability (% of control),[4],82.1%
same,"viability, percent of control",[5],105%
same,Potency,[6],inactive
same,Potency,[7],inactive
Nc1nc2[nH]cc(CCc3ccc(C(=O)N[C@@H](CCC(=O)O)C(=O)O)cc3)c2c(=O)[nH]1,Potency,[1],inactive
same,outcome,[2],inactive
same,Potency,[3],inactive
same,viability (% of control),[4],40%
same,"viability, percent of control",[5],74.6%
same,Potency,[6],inactive
same,Potency,[7],inactive
CCC(C)N(C)C(=O)c1cc2ccccc2c(-c2ccccc2Cl)n1 (configuration not stated),outcome,[9],inactive
same,Potency,[1],inactive
same,outcome,[2],inactive
same,Potency,[3],inactive
same,viability (% of control),[4],65.6%
same,"viability, percent of control",[5],90%
same,Potency,[8],inactive
COc1ccc(-c2oc3cc(OC)ccc3c2C(=O)c2ccc(C#N)cc2)cc1,Potency,[1],inactive
same,outcome,[2],inactive
same,Potency,[3],inactive
same,viability (% of control),[4],52.2%
same,"viability, percent of control",[5],76%
same,Potency,[6],inactive
same,Potency,[7],inactive
same,Potency,[8],inactive
Cn1c(=O)c(F)c(Nc2ccc(I)cc2F)c2c(=O)n(C[C@@H](O)CO)cnc21,Potency,[1],inactive
same,outcome,[2],inactive
same,Potency,[3],inactive
same,viability (% of control),[4],63.3%
same,"viability, percent of control",[5],38.3%
same,Potency,[6],inactive
NC[C@H](O)c1ccc(O)c(O)c1,outcome,[9],inactive
same,activation,[13],0.207% (inactive)
same,max response,[14],-1.8% (inactive)
Cc1[nH]c(=O)c(C#N)cc1-c1ccncc1,outcome,[9],inactive
same,Potency,[10],inactive
same,activation,[11],-6.25% (inactive)
same,activation,[12],-0.647% (inactive)
same,activation,[13],0.896% (inactive)
same,max response,[14],0.228% (inactive)
COc1cc(Oc2ccnc3cc(OC)c(OC)cc23)ccc1NC(=O)NC(C)c1nccs1 (configuration not stated),Potency,[1],inactive
same,outcome,[2],inactive
same,Potency,[3],16.8 µM (active)
same,viability (% of control),[4],69%
same,"viability, percent of control",[5],59.4%
Cc1csc(NC(=O)c2sc3nc4c(c(C(F)(F)F)c3c2N)CCC4)n1,Potency,[1],inactive
same,outcome,[2],inactive
same,Potency,[3],inactive
same,viability (% of control),[4],64.8%
same,"viability, percent of control",[5],60.9%
same,Potency,[6],inactive
same,Potency,[7],inactive
same,Potency,[8],inactive
NC(=O)c1cnccn1,outcome,[9],inactive
same,Potency,[10],inactive
same,activation,[11],0.545% (inactive) and -2.21% (inactive)
same,activation,[12],-0.539% (inactive) and -2.05% (inactive)
same,outcome,[19],inactive
same,activation,[13],-0.771% (inactive) and 0.812% (inactive)
same,max response,[14],-0.88% (inactive) and -1.97% (inactive)
same,outcome,[18],inactive
CNCc1ccc(-c2[nH]c3cc(F)cc4c3c2CCNC4=O)cc1,Potency,[1],inactive
same,outcome,[2],inactive
same,Potency,[3],21.1 µM (active)
same,viability (% of control),[4],79.6%
same,"viability, percent of control",[5],73.9%
Cc1ccccc1C(OCCN(C)C)c1ccccc1 (configuration not stated),outcome,[9],inactive
same,Potency,[10],inactive
same,activation,[11],-4.64% (inactive)
same,activation,[12],2.9% (inactive)
same,activation,[13],0.382% (inactive)
same,max response,[14],-4.12% (inactive)
O=c1[nH]cnc2[nH]ncc12,outcome,[9],inactive
same,activation,[12],1.17% (inactive)
same,outcome,[19],inactive
same,activation,[13],-0.722% (inactive)
same,max response,[14],-0.201% (inactive)
same,outcome,[18],inactive
Nc1nc2ccc(OC(F)(F)F)cc2s1,outcome,[9],inactive
same,Potency,[1],inactive
same,outcome,[2],inactive
same,Potency,[3],inactive
same,"viability, percent of control",[5],50.6%
same,Potency,[8],inactive
